Reference: PubChem BioAssay AID624287 (National Center for Advancing Translational Sciences (NCATS), 2012)
Among all 340,000 compounds or so, about 420 (0.12%) were called active. Not shown: some 10% with an inconclusive outcome. Calls follow the shape of the dose curve; as a rule, active = well fitted activation curve with a large enough effect; inconclusive = small, poorly fitted or top-dose-only effect, or another doubt; inactive = no such curve, though single readings can be large or run the other way; cell line not stated here. This excerpt belongs to a sample that is enriched for actives.

Assay: qHTS for Agonist of gsp, the Etiologic Mutation Responsible for Fibrous Dysplasia/McCune-Albright Syndrome: qHTS; also: nearly all actives have a fitted effect of over 60% in size;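 as to activation (cAMP increase): phosphodiesterase inhibitor Ro 20-1724 added with compounds to block cAMP breakdown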
Conditions: gsp mutant cells, cAMP HTRF, 30 min; series mostly up to 76.9 µM; activation (cAMP increase): at the top concentration
From the text: McCune-Albright syndrome (MAS) is a rare disease caused by somatic mutations in Gsgsp), a widely expressed protein central in signal transduction from G-coupled protein receptors (GPCRs). The disease symptoms are diverse, owing to the fact that the patients are mosaics with varying degrees of tissue involvement. Greater than 90% of the mutations in Gs in MAS occur at the R201 position and are equally divided between R201H and R201C. The R201 residue is central in the intrinsic GTPase activity of Gs and the H and C mutations lead to loss of, or impairment of, the GTPase activity. The intrinsic GTPase activity is necessary to terminate the interaction between Gs and adenylate cyclase, and to terminate the cAMP-mediated signaling of the given GPCR pathway. Thus, these activating mutations lead to ligand-independent activation of GPCR pathways. The tissue phenotype is determined by the role of Gs in the function of a given cell, and excess Gs/cAMP signaling in that cell. For example, pituitary somatotrophs overproduce growth hormone in a growth hormone releasing hormone-independent fashion, and gigantism/acromegaly ensues. Skeletal stem cells in the bone marrow behave as if they are under constant parathyroid hormone stimulation and fail to differentiate into osteoblasts and osteocytes, and proliferate as immature osteogenic cells and lead to the marrow fibrosis of fibrous dysplasia of bone. The goal of this project is to identify molecules with stimulatory activity at gsp mutations that will not only allow for in-depth study of the underlying molecular and cellular pathophysiology, but also serve as compounds from which drugs to treat FD/MAS can be developed NIH Chemical Genomics Center [NCGC] NIH Molecular Libraries Probe Centers Network [MLPCN] MLPCN Grant: IRP-FT-DE-2011-01 Assay Submitter (PI): Michael Collins, NIDCR
1.#Seed 2000 cells/well in 6 ul DMEM 10% FBS, 1% Pen/Strep, 0.5 mg/ml G418 2.#Incubate 16-24 hr at 37C, 5% CO2, 95% humidity 3.#Aspirate leaving 1 ul residual volume 4.#Dispense 5 ul/well DPBS + 1 mM CaCl2, 0.5 mM MgCl2, 0.05% BSA, 0.005% Tween 20 5.#Aspirate leaving 2 ul residual volume 6.#Dispense 23 nl/well compounds in DMSO 7.#Dispense 1 ul/well 300 uM Ro-20174 in DMEM 10% FBS 8.#Incubate 30 min at 37C, 5% CO2, 95% humidity 9.#Dispense 1.5 ul/well HTRF reagent: cAMP-d2 in lysis buffer 10.#Dispense 1.5 ul/well HTRF reagent: anti-cAMP antibody-K in lysis buffer 11.#Incubate 30 min at room temperature 12.#Detect HTRF signal using EnVision plate reader
Potency is read from the fitted curve at half-maximal effect.

Activation (cAMP increase), inactive:
NC(=O)Cc1ccc2sc(-c3ccccc3)nc2c1 -43.9%
CC(C)N=C1CCCC1C(=S)SSC(=S)C1CCCC1=NC(C)C (stereo unspecified) -39.5%
O=C(O)c1ccccc1NC(=O)c1ccccc1-c1ccccc1C(=O)O -12.9%
COc1ccc(CN2C(=O)C(CC(=O)NCCN3CCOCC3)CC(C(=O)N(C(C)C)C(C)C)=C2C)cc1 (stereo unspecified) 15.2%
COc1ccc(S(=O)(=O)N2CCC(C(=O)NCCC(=O)Nc3ccccc3OC)CC2)cc1 -127%
CC1CN(C(=O)c2cccc(NS(=O)(=O)c3ccc(Br)cc3)c2)CC(C)O1 (stereo unspecified) 13.8%
CCOC(=O)C(=Cc1ccccc1)C(=O)c1ccccc1 -32.4%
CC(Sc1cccc[n+]1[O-])C(=O)Nc1cccc(S(=O)(=O)N2CCOCC2)c1 (stereo unspecified) 27.2% [at 15.4 µM]
C[C@@H]1CN([C@@H](C)CO)C(=O)c2cc(NS(C)(=O)=O)ccc2O[C@@H](C)CCCCO[C@H]1CN(C)C(=O)Nc1ccc2c(c1)OCO2 -24.6%
Cc1csc(SCC(=O)Nc2ccc(C)c(S(=O)(=O)N(C)C)c2)n1 -20.6%
CCN(CC)C(=O)C(C)N1c2cccc3cccc(c23)S1(=O)=O (stereo unspecified) 1.11%
COc1ccc(C2/C(=C(/O)c3ccc(OC(C)C)cc3)C(=O)C(=O)N2CCCN2CCOCC2)cc1 (stereo unspecified) -42.6%
CC1(C)CN(CCc2ccccc2)C(=O)[C@H]1CC(=O)Nc1ccc(Br)cc1 -21.5%
CC(C)CCOc1ccc(C(=O)Nc2cc(S(=O)(=O)N3CCOCC3)ccc2N2CCOCC2)cc1 -108%
CCN(CC)C(=O)C1=C(C)N(Cc2ccc(C(C)(C)C)cc2)C(=O)C(CC(=O)NCc2cccc3ccccc23)C1 (stereo unspecified) -9.97%
CCc1ccccc1OCC(=O)Nc1nnc(C2CC2)s1 -18.6%
CCCc1ccc(S(=O)(=O)N2CCN(C(=O)c3cc(C)on3)CC2)cc1 1.12%
CCCCCCN1C[C@@H](O)[C@H](n2cc(COC(=O)c3ccccc3)nn2)C[C@@H]1c1ccc(Cl)cc1 -204%
NC(=S)NN=Cc1ccc(OC(=O)COc2cc(Cl)c(Cl)cc2Cl)cn1 -7.4%
CN(C)C(CNC(=O)c1cccc(S(=O)(=O)N2CCc3ccccc3C2)c1)c1ccccc1 (stereo unspecified) -30.2%
Cc1nnc(SC(C)C(=O)c2c[nH]c3ccccc23)n1C1CC1 (stereo unspecified) 2.61%
COc1ccc(OC)c(NC(=O)C2CCCN2S(=O)(=O)c2ccc3c(c2)CC(C)N3C(C)=O)c1 (stereo unspecified) -22.5%
COC(=O)c1ccccc1NC(=S)NC(=O)c1ccccc1F 3.68%
COc1ccc(-c2ccc(CN3C(C(C)C)C(=O)N(Cc4cn(CC5CCCCC5)nn4)CCS3(=O)=O)cc2)cn1 (stereo unspecified) 4.31%
COc1ccc(-c2cnc3c(c2)C(=O)N([C@H](C)CO)C[C@@H](C)[C@H](CN(C)Cc2ccccc2)O3)cc1 5.7%
c1ccc(Cn2nnc3c(NCC4CC4)ncnc32)cc1 2.75%
Cc1ccc(-c2ccc(CN3C(C)C(=O)N(Cc4cn(CCC5OCCCO5)nn4)CCS3(=O)=O)cc2)cc1 (stereo unspecified) -4.97%
C[C@H]1NS(=O)(=O)c2cc(Cl)ccc2O[C@@H]1c1ccccc1 -56.1%
CC(C)NC(=O)Nc1ccc2c(c1)C(=O)N([C@H](C)CO)C[C@H](C)[C@@H](CN(C)Cc1ccc(C(F)(F)F)cc1)OCCCC[C@@H](C)O2 -39.1%
CCOc1ccc(-c2nnc3ccc(SC)nn23)cc1 19.5%
O=C1CCC(C(=O)OCC(=O)Nc2ccc(OC(F)F)cc2)=NN1 -74.6%
CCN(CC)C(=O)C1=C(C)N(Cc2ccc(F)cc2)C(=O)C(CC(=O)NCc2cccc3ccccc23)C1 (stereo unspecified) -36.3%
COc1cccc(N2C(=O)CN(Cc3ccccc3)C2=S)c1 -35.3%
Cc1cccc(C(=O)NC2CCN(CC(=O)Nc3cccc(Cl)c3)CC2)c1 -42.7%
COc1cccc(-n2cc(C(=O)O)c3ccccc3c2=O)c1 0.885%
CC1(c2cccc(Br)c2)NC(=O)N(CC(=O)NCCC2=CCCCC2)C1=O (stereo unspecified) -35.7%
O=C(O)C1=C(C(=O)O)C2CCC1C2 13.7%
Cc1cccn2c(=O)c3cc(C#N)c(=NC(=O)c4cccnc4)n(CC4CCCO4)c3nc12 (stereo unspecified) 26.8%
COc1cccc(/C=C2\SC(=S)N(CCCC(=O)N3CCOCC3)C2=O)c1 -22.2%
CCOC(=O)C1CCN(C(=O)c2ccc3c(=O)n4nc(Nc5ccccc5CC)sc4nc3c2)CC1 -63.7%
CCOc1cc(/C=N/NC(=O)c2ccncc2)cc(Br)c1O -82.6%
COc1cc(C)c(CN2CCN(C(=O)CCC(=O)c3ccc(C)s3)CC2)cc1OC -203%
Cc1ccc2cccc([N+](=O)[O-])c2n1 -22.1%
Cc1ccc(S(=O)(=O)/N=C2\C=C(NS(=O)(=O)c3ccc(C)cc3)C(=O)c3ccccc32)cc1 -28%
O=C(COC(=O)CCc1c[nH]c2ccccc12)Nc1cccc(Cl)c1 -5.04%
O=C(NN=Cc1ccc2c(c1)CCC2)c1ccccc1O 5.61%
C[C@H]1CN([C@@H](C)CO)C(=O)c2cc(-c3ccccc3F)cnc2O[C@H]1CN(C)C(=O)C1CCOCC1 -52.9%
Cc1ccccc1-c1ccc2c(c1)O[C@@H](CN(C)Cc1ccc(C(=O)O)cc1)[C@@H](C)CN([C@H](C)CO)S2(=O)=O 9.04%
CCN(Cc1ccncc1)C(=S)Nc1ccccc1C 3.88%
O=C(COC(=O)/C=C/c1ccc(Cl)cc1)NC1CCS(=O)(=O)C1 (stereo unspecified) 7.94%
COc1cc2c(cc1OC)C1C(=O)c3cc(OS(C)(=O)=O)c(OC)cc3C1N(C)C2=O (stereo unspecified) -1.61%
CCc1noc(C)c1C(=O)OCC(=O)c1ccc(NC(=O)CC(C)C)cc1 -39.5%
O=C(NCCN1CCOCC1)c1ccc2c(c1)N(Cc1cccc(Cl)c1)C(=O)c1ccccc1S2(=O)=O -3.41%
CCCCCC(=O)N1C[C@H](O)[C@@H](n2cc(COC(=O)c3ccccc3)nn2)C[C@@H]1c1ccc(C)cc1 -53.5%
CC1C(=O)N(Cc2cn(CC3CCCCC3)nn2)CCS(=O)(=O)N1Cc1ccc(-c2cccc(N(C)C)c2)cc1 (stereo unspecified) -37.2%
COCCCn1c(C(=O)NC2CCCCC2)cc2c(=O)n3cccc(C)c3nc21 27.2%
O=C(C[C@H]1C[C@H]2c3cc(NS(=O)(=O)c4ccc(F)cc4)ccc3O[C@H]2[C@H](CO)O1)NCc1cc(F)ccc1F 8.81%
CSc1ncnc2c1ncn2CCCNCC(C)c1ccccc1 (stereo unspecified) -17.8%
COc1cc2nnn(-c3ccncc3)c2cc1OC -62.2%

Potency, active:
Cc1cccn2c(=O)c3cc(C#N)c(=O)n(CCCN4CCOCC4)c3nc12 20 µM
O=C1C(=O)N(CCN2CCOCC2)C(c2cccc(Cl)c2)/C1=C(/O)c1ccc2c(c1)OCO2 (stereo unspecified) 12.6 µM
